Source: PubChem BioAssay
D1 antag: human D1 dopamine receptor antagonism | activity change, negative = inhibition, % at 10 µM | 360,000 tested, 3.2% active | HEK293 TREx D1 cells, calcium flux, dopamine EC80; active compounds read low | P21728; in the data active = activity change below about -30%
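After overnight tetracycline induction at 30 C, force-coupled D1 HEK293 cells took up a no-wash calcium dye at room temperature. Compounds were added and monitored 180 s, and the response to EC80 dopamine was then recorded.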
Glioma ERSR ind: ER stress response induction in glioma; AID 602332; Potency, µM, hits mostly activators; 420,000 tested, 0.02% active; U87-MG GRP78 promoter luciferase reporter, 16 h; active = well fitted activation curve with a large enough effect; inconclusive = small, poorly fitted or top-dose-only effect; inactive = no such curve, though single readings can be large or run the other way; note: series mostly up to about 76 µM; nearly all actives have a fitted effect of over 35% in size
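Stably transfected U87-MG glioma cells carrying a GRP78-based luciferase sensor; 16 h compound incubation. Luminescence end-point read 10 min after Bright-Glo addition at room temperature.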
D1 potentiator: enhances dopamine response at the human D1 receptor; HEK293 TREx D1 cells, calcium flux, dopamine EC20 potentiation; potentiation, % at 10 µM; 360,000 tested, 0.036% active; in the data active = potentiation above about 30%
D1 agonist: agonists of human D1 dopamine receptor; HEK293 T-REx D1 cells, calcium flux, agonist mode; activation, % at 2 µM; 360,000 tested, 1% active; AID 504660
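Tetracycline-induced HEK293 TREx D1 cells, force-coupled to calcium signalling, were dye-loaded with a no-wash calcium kit. Compound was pin-added after a 10 s baseline. Fluorescence was read kinetically at 1 cycle/s for 180 s, with calcium rises flagged as agonism.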
TRHR enhancer: TRH receptor (human) allosteric enhancement; 360,000 tested, 0.66% active; enhancement, % at 2 µM; P34981; TRHR cells, fluo-8 calcium fluorescence, EC20 TRH enhancement; AID 493056; in the data active = enhancement above about 30%
Target sequence (P34981 whole entry, looked up): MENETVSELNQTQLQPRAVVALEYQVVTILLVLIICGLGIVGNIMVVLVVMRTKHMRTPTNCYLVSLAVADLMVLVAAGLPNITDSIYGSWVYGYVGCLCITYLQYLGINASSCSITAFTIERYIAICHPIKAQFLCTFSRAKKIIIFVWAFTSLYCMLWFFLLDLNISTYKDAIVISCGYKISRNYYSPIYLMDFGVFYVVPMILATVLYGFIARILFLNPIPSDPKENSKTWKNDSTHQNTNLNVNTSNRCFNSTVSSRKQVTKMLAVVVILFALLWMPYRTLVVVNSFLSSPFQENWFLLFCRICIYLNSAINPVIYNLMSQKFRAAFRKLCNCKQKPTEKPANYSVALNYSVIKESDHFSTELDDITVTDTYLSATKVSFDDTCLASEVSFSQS
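TRHR-expressing cells loaded with fluo-8 calcium dye were read kinetically (ex 480/em 530) during compound addition, then stimulated with an EC20 of TRH (10 nM final). Enhancement of the Gq-mediated intracellular calcium response was scored.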
TRHR ag: TRH receptor (human) agonism. P34981. activation, % at 2 µM. 360,000 tested, 0.18% active. TRHR cells, calcium flux fluo-8, FDSS agonist mode. AID 493084
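Fluo-8-loaded TRHR cells; 10 s baseline, compound added, kinetic Ca2+ fluorescence read 1/s, agonist mode.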
Each line names hits and unclear results; the compound was inactive in the other large screens. An excerpt weighted towards active compounds, which were near 4% of everything screened. Cut-off read from the data, not from the text of the source, unless noted: active = activation above about 30%; inactive = the rest.

CN(C)c1ccc(/C=C/c2ccnc3ccc(N)cc23)cc1	none (no result: D1 antag, D1 potentiator, D1 agonist, TRHR enhancer, TRHR ag)
Brc1ccccc1OCCCN1CCCCCC1	D1 antag -60
COc1cc(CNc2ccc3[nH]c(=O)[nH]c3c2)ccc1OCc1ccc(F)cc1	none
CN(c1ccccc1)c1cc(Br)nc(Br)c1	none (no result: D1 antag, D1 potentiator, D1 agonist, TRHR enhancer, TRHR ag)
COCC(C)NC(=O)CSc1nc2cc(S(=O)(=O)N3CCCCC3)ccc2o1 (configuration not stated)	D1 antag -47
O=C(CNC(=O)c1ccc2cc[nH]c2c1)OC(C(=O)Nc1cc(C(F)(F)F)ccc1Cl)c1ccccc1 (configuration not stated)	none (no result: Glioma ERSR ind)
N#CC(=C(/N)Sc1ccccc1N)/C(C#N)=C(\N)Sc1ccccc1N	none (no result: D1 antag, D1 potentiator, D1 agonist, TRHR enhancer, TRHR ag)
OCCN(CCO)c1nc(N2CCCCC2)c2nc(N(CCO)CCO)nc(N3CCCCC3)c2n1	D1 antag -39.0, D1 agonist 318.5, TRHR ag 106.3
COC(=O)c1ccccc1NC(=O)CN1CCC(NC(=O)c2ccccc2C)CC1	none
Cc1nc2ccccn2c1C(=O)NC1CCCc2ccccc21 (configuration not stated)	D1 antag -34.3
CC(C)Nc1cccnc1N1CCN(C(=O)c2cc3cc(NS(C)(=O)=O)ccc3[nH]2)CC1	none (no result: D1 antag, D1 potentiator, D1 agonist, TRHR enhancer, TRHR ag)
CC(C)NC(=O)/C(C#N)=C\c1ccc(N(C)C)o1	none
CCOc1ccc(/C=C(\C#N)C(=O)c2c(C)[nH]c3ccccc23)cc1OC	TRHR enhancer 36
COCCCn1c(CCC(=O)O)ccc1-c1cccs1	none
CC(C)Oc1ccc(C(CCN)C2CCCCC2)cc1 (configuration not stated)	D1 agonist 102
COc1ccc(CCn2c(C3CCCCC3)nc3c(c(=O)c4ccccc4n3C)c2=O)cc1	D1 antag -39, D1 agonist 126
CC(C)c1ccc(NC(=O)CN(Cc2ccccc2)S(C)(=O)=O)cc1	D1 agonist 42
O=S(=O)(c1ccccc1C(F)(F)F)N1CCN(c2nc(-c3cccs3)nc3ccccc23)CC1	none (no result: D1 antag, D1 potentiator, D1 agonist, TRHR enhancer, TRHR ag)
COc1ccc(NC(=O)CN2CCN(C(=O)C3CCCO3)CC2)c(OC)c1 (configuration not stated)	D1 agonist 50.0
CCCNC(=O)Nc1cc(C(=O)NCc2cccc(OCC)c2)ccc1N1CCCC1	none
Cc1cccc(N2CCN(C(=O)NC3CCCCC3)CC2)c1C	D1 antag -41.3, D1 agonist 32.5
CCOc1ccc(CCNC(=O)c2cn(CC)c3ccc(S(=O)(=O)N4CCc5ccccc5C4)cc3c2=O)cc1OCC	D1 antag -47.4
CCOc1ccccc1NC(=O)CN(c1cc(C)cc(C)c1)S(=O)(=O)c1c(C)noc1C	D1 antag -39.5
CCOC(=O)c1sc2nc(CSc3ccccc3)nc(N3CCCN(C)CC3)c2c1C	D1 agonist 30
CC(Cc1cccs1)NC(=O)Nc1ccc([N+](=O)[O-])cc1 (configuration not stated)	D1 antag -35
CCN(CC)S(=O)(=O)c1ccc2nc(NC(=O)c3ccc(Br)o3)sc2c1	none (no result: Glioma ERSR ind)
COc1ccc(-c2ccc(NS(=O)(=O)c3ccc(OC)c(OC)c3)cc2)nn1	none
N=c1sccn1CC(=O)Nc1ccc(SC(F)F)cc1	D1 agonist 46
COc1ccc(NC(=O)CSc2nc(-c3ccccc3)cc(-c3cc(OC)c(OC)c(OC)c3)c2C#N)c(OC)c1	D1 agonist 33
COc1ccc(CNS(=O)(=O)c2ccc(OC)cc2)cc1	none
O=C(c1ccncc1)c1ccc(N2CCN(C3CC(=O)N(Cc4cccs4)C3=O)CC2)cc1 (configuration not stated)	D1 antag -39.2
CCOc1ccc2[nH]c(=O)c(CN(Cc3cccs3)Cc3nnnn3C(C)(C)C)cc2c1	D1 antag -30
CCOC(=O)c1nnn(-c2nonc2N)c1-c1ccccc1	D1 antag -44
CCN(CC)CCNC(=O)CCc1c(C)nc2c(c(C)nn2-c2ccc(C)cc2)c1C	TRHR enhancer 30
Cc1cc(C)cc(NC(=S)N2CCN(C(=O)c3ccco3)CC2)c1	D1 antag -39
